Assay outcomes (PubChem)
MazF activator = activators of E. coli MazEF toxin-antitoxin RNase. AID 504720. FAM/BHQ RNA-DNA oligo cleavage fluorescence, 5 h. activation, % at 20 µM. P0AE70. actives 0.32% (n = 350,000); in the data active means activation above about 50%
Target sequence (P0AE70 whole entry, looked up): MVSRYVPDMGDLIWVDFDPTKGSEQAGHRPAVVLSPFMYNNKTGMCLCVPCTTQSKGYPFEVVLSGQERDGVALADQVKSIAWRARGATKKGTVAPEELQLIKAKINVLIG
Mtb hypoxia rep = Mtb hypoxia fluorescent reporter inhibition. M. tuberculosis hypoxia-regulated fluorescent reporter, fluorescence. fluorescence inhibition, % (no concentration beside the values). actives 0.1% (n = 300,000). AID 1159583; in the data active means fluorescence inhibition mostly above about 23%, no sharp cut-off; inactive means mostly below about 17%
Vc quorum ag = induces V. cholerae light production without autoinducers; actives 0.16% (n = 350,000); activation, % at 18.7 µM; V. cholerae BH1578 lux reporter, luminescence, 6 h; in the data active means activation mostly above about 9.7%, no sharp cut-off
PriA SSB inh = inhibitors of Klebsiella pneumoniae PriA binding to SSB C-terminal tail; AlphaScreen SSBct-PriA binding, biotinylated peptide; inhibition, % at 33 µM; actives 0.6% (n = 430,000); AID 1272365; in the data active means inhibition mostly above about 37%, no sharp cut-off; inactive means mostly below about 20%
A number is an active result; 0 = inactive; - = not tested or not shown; + = active, no number; ! = repeats disagree. Only some compounds are listed: those with a hit (about 0.94% of all), similar ones and a draw of the others.

SMILES | MazF activator | Mtb hypoxia rep | Vc quorum ag | PriA SSB inh
Cc1ccc(C)c(C2C(=O)c3ccccc3C2=O)c1 | 0 | 0 | 0 | 0
O=C(/C=C\c1ccc([N+](=O)[O-])cc1)Nc1nnc(-c2cccs2)o1 | - | - | - | 0
COc1cc(/C=N/NC(=O)CSc2cccc3cccnc23)cc(OC)c1OC | - | - | - | +
Cc1ncn(CCNC(=O)NC2CCCCC2)c(=O)c1C | - | - | - | 0
O=C(Nc1nc(-c2ccccn2)cs1)c1c[n+]2cccnc2[nH]1 | - | - | - | 99
CN(C)c1oc(-c2ccc(OCc3ccccc3)cc2)nc1C#N | 0 | 0 | 0 | 0
CCOC(=O)c1c(C)[nH]c(N=Nc2ccccc2C)c1C | 0 | 0 | 0 | 62.0!
Cc1ccc(-n2ccnc2N2CCN(C(=O)c3ccc(C)c(C)c3)CC2)cc1 | - | - | - | 36.0
N#Cc1ccccc1Sc1ccccc1C(=O)Nc1nc(-c2ccccn2)cs1 | - | - | - | 0
Oc1ccc(CSc2ccccc2)c2cccnc12 | - | - | - | 88.4
Cc1ccc(NC(=O)N2Cc3ccccc3CC2C(=O)NC(C)(C)C)cc1 (stereo not drawn) | 0 | 0 | 0 | 0
CCCCC1(C)OC(=O)C(=Cc2c[nH]c3ccccc23)C(=O)O1 (stereo not drawn) | 235 | 0 | 0 | 0
Cn1cc(C=NO)nc2c(=O)n(-c3ccccc3)c(=O)nc1-2 | - | 38.5 | - | 0
CSc1ncccc1C(=O)OCC(=O)c1ccc[nH]1 | 0 | 22.3 | 0 | 0
O=C(NCC1CCN(S(=O)(=O)C2CC2)CC1)C(=O)Nc1cc2c3c(c1)CCN3C(=O)CC2 | - | - | - | 0
O=[N+]([O-])c1cc(CN2CCCC2)c2cccnc2c1O | 0 | - | 0 | 90.2
CCC(C)Sc1cc(-c2nc3ccc(C)cn3c2NCc2ccccc2)ccc1OC (stereo not drawn) | 0 | 0 | 0 | 39
COc1ccc2nc(SCC(C)=O)c(C#N)cc2c1 | 934 | 0 | 0 | 0
COCCN1CCC(CNC(=O)COc2ccc(Cl)cc2)CC1 | - | - | - | 0
O=C(O)c1ccc(N=Cc2c(O)n(Cc3ccc(F)cc3)c(=O)[nH]c2=O)cc1 | 0 | 0 | 0 | 0
COc1ccc(-n2nc([N+](=O)[O-])c(=NCCCN3CCCC3=O)n2O)cc1 | 0 | 0 | 0 | 0
CCCCCCCCn1c(NS(=O)(=O)c2ccc(Cl)cc2)c(S(=O)(=O)c2ccc(C)cc2)c2nc3ccccc3nc21 | - | - | - | 0
Cc1ccc(C(=O)COC(=O)c2sc(-c3ccccc3)nc2C)cc1 | - | - | - | 0
O=C1CN(C(=O)COC(=O)c2ccc(Br)o2)c2ccccc2N1 | 0 | 26.0 | 0 | 0
CCn1ccc(C(=O)Nc2cc(C)nn2-c2nc3c(F)cccc3s2)n1 | - | - | - | 0
SMILES | MazF activator | Mtb hypoxia rep | Vc quorum ag | PriA SSB inh
c1ccc(-c2nc([P+](c3ccccc3)(c3ccccc3)c3ccccc3)c(N3CCCCCC3)o2)cc1 | - | - | - | 37
O=C(O)Cc1nc(-c2ccccn2)n[nH]1 | - | - | - | 0
c1cnc2c(c1)ccc1c2ccc2cccnc21 | - | - | - | 0
O=C(Cn1cccn1)N1CCN(c2cc(-n3cncn3)ncn2)CC1 | - | - | - | 0
CCOc1ccccc1NC(=O)Cc1csc(Nc2cccc(Cl)c2)n1 | - | - | - | 0
O=C(NCc1ccccn1)C1CCC(=O)N1C1CCCCC1 (stereo not drawn) | 0 | 0 | 0 | 104.2
CCCCNC(=O)CCC(=O)Nc1ccc2nc(N3CCC(C)CC3)cc(C)c2c1 | 0 | 0 | 0 | 0
Cc1ccc(S(=O)(=O)N2CCN(CC(=O)NC(=O)NCc3ccccc3)CC2)cc1C | 95.0 | - | 0 | 0
CC(C)CCOC(=O)C[N+](C)(C)CCOC1CC2CCC1(C)C2(C)C (stereo not drawn) | 0 | 41 | 0 | 0
CCC(/C=C1\Sc2ccc(OC)cc2N1CC)=C\c1sc2ccc(OC)cc2[n+]1CCCS(=O)(=O)[O-] | 0 | 68.4 | 0 | -
COc1ccc(N2CCN(C(CNC(=O)C(=O)NCc3ccccc3Cl)c3ccco3)CC2)cc1 (stereo not drawn) | - | - | - | 0
c1ccc(-c2nnc(-c3ccccn3)nn2)nc1 | 0 | 0 | 0 | 68
C=CCN(c1ccccc1)S(=O)(=O)c1cccc(C(=O)Nc2ccc(N3CCOCC3)cc2)c1 | 0 | 0 | 0 | 43
O=C(Nc1cc(Sc2ccccn2)cc([N+](=O)[O-])c1)c1cccc(Cl)c1 | 76.1 | 0 | 0 | 0
CC(=NNc1nc2ccccc2[nH]1)c1ccc(N2CCOCC2)cc1 | - | 0 | - | 54
CN(C)c1ccc2nc3ccc(=[N+](C)C)cc-3sc2c1 | 0 | 99 | 0 | 0
CC(O)CN=c1cc(-c2ccccc2)oc2ccc(Cl)cc12 (stereo not drawn) | 0 | 0 | - | -
CC(=O)Nc1ccc(SCCCC(=O)Nc2cccnc2)nn1 | - | - | - | 0
COc1ccc2nc(SCC(=O)O)nc(C)c2c1 | 0 | - | 15 | 0
CN(C)c1ccc2nc3ccc(=O)cc-3sc2c1 | 0 | - | 0 | -
Cc1cc(C)cc(C(=O)Nc2nc(-c3ccccn3)cs2)c1 | - | - | - | 92
COC(=O)CSC1CCN(C(=O)c2cc(C)oc2C)C1 (stereo not drawn) | - | - | - | 0
CN1CCN(C(=S)c2cn(CCOc3ccccc3F)c3ccccc23)CC1 | 0 | 0 | 0 | 39.3
Cn1c(=O)c2c(ncn2CC(=O)Nc2nc(-c3ccccc3Cl)cs2)n(C)c1=O | 74 | 0 | 0 | 0
CC(=O)N1CCN(S(=O)(=O)c2cccc(C(=O)Nc3ccccn3)c2)CC1 | - | - | - | 0
SMILES | MazF activator | Mtb hypoxia rep | Vc quorum ag | PriA SSB inh
CCOc1ccc(OCC)c(S(=O)(=O)NCCn2ncccc2=O)c1 | - | - | - | 0
Cn1cc(CC(=O)N2CC(S(=O)(=O)C3CCCCC3)C2)c2ccccc21 | - | - | - | 0
CCOC(=O)N1CCN(C(=O)C2CN(C(=O)c3cnccn3)C2)CC1 | - | - | - | 0
S=C(Nc1ccc2nccnc2c1)N1CCOCC1 | 0 | 0 | 0 | 71
CCN1CCOc2ccc(NC(=O)Cc3cccs3)cc2C1=O | - | - | - | 0
C=CCn1c(NS(=O)(=O)c2ccccc2)c(S(=O)(=O)c2ccc(C)cc2)c2nc3ccccc3nc21 | 0 | 0 | 0 | 0
O=S(=O)(C1CC1)N1CC[C@H](n2ccnn2)C1 | - | - | - | 0
COc1cccc2cc(-c3nnc(NC(=O)c4cccc(S(C)(=O)=O)c4)o3)oc12 | - | - | - | 90
Cc1cc(C)c2nc(N(CCN(C)C)C(=O)c3ccc4ccccc4c3)sc2c1 | 0 | 0 | 0 | 38!
CCNC(=S)N(Cc1ccc2c(c1)OCO2)C1CC(=O)N(c2ccc(OC)cc2)C1=O (stereo not drawn) | 0 | - | 50 | 0
C=CCn1c(Cc2csc(N)n2)nnc1SCC(=O)Nc1ccccc1C(F)(F)F | 0 | 0 | 0 | 74
COc1ccc(-c2cn3c(CCC(=O)Nc4nc(C)cs4)csc3n2)cc1 | - | - | - | 0
CN(C)c1ccc(N=Cc2nc(-c3ccccc3)oc2OC(=O)c2ccccc2)cc1 | 353.6 | 0 | 0 | 0
O=C(CN1CSCC1=O)Nc1nc(-c2ccccn2)cs1 | - | - | - | 0
O=C(c1ccccn1)N1CCN(c2ccc(-c3ccccn3)nn2)CC1 | - | - | - | 157
CCCCN(C(=O)c1ccco1)c1c(N)n(CCC)c(=O)[nH]c1=O | 0 | 28.1 | 0 | 0
CCCCC(=O)Nc1nc(-c2ccccn2)cs1 | - | - | - | 50
CCn1c(SCC(=O)Nc2ccc(OC)c(Cl)c2)nc2c(-c3ccccc3)c[nH]c2c1=O | - | - | - | 0
COCCN1CCCc2ccc(NS(=O)(=O)c3ccc(Cl)cc3)cc21 | - | - | - | 0
CC1(C(=O)N/N=C\c2ccccc2O)CCC(c2nc3ccccc3[nH]2)C1(C)C (stereo not drawn) | - | - | - | 0
Cc1ccc(CNc2nnnn2C)cc1 | 0 | 0 | 0 | 0
